The text below walks through data of PubChem BioAssay (Tox21).

Results filed as inconclusive are left out. Calls of active or inactive are those of the source. Unless noted, calls come from the whole dose curve; as a rule, active = well fitted curve in the direction sought with a large enough effect in the repeat runs; inconclusive = weak or mixed curves; inactive = no such curve, though single readings can be large; an effect the other way counts as inactive or inconclusive.

Assay [1] can be described thus: qHTS assay to identify small molecule antagonists of the estrogen related receptor (ERR) signaling pathway from Tox21 library - cell viability counter screen (AID 1224834). Note: nearly all actives have a fitted effect of over 30% in size. The gist of the method:
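Cytotoxicity of test substances is gauged in the same ERR cells used for the antagonist screen, after 17.5 h of compound treatment at 37 C, by CellTiter-Fluor fluorescence measured after 30 min.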

Assay [2] addresses Luciferin 4-monooxygenase (Photinus pyralis) (UniProt P08659). As to the kind of experiment: qHTS assay to identify small molecule inhibitors of firefly luciferase (AID 1224835). Note: nearly all actives have a fitted effect of over 25% in size. The gist of the method: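 Quantitative HTS format; KM concentrations of both substrates. Purified P. pyralis FLuc activity quantified from luminescence images.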
Background: qHTS replaces the single test concentration by a dilution series.

Assay [3] can be described thus: qHTS assay to identify small molecule agonists of the constitutive androstane receptor (CAR) signaling pathway - cell viability counter screen (AID 1224836). Note: nearly all actives have a fitted effect of over 45% in size. The method in brief:
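Viability read-out: CellTiter-Fluor fluorescence after 23 h compound exposure at 37 C/5% CO2 in double-stable HepG2-CYP2B6-hCAR cells, with PK11195 present at 0.75 uM final; compounds tested in 15-point titration.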

Assay [4] in a line: qHTS assay to identify small molecule antagonists of the constitutive androstane receptor (CAR) signaling pathway - cell viability counter screen (AID 1224837). Note: nearly all actives have a fitted effect of over 45% in size. The method in brief: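 Multiplexed cytotoxicity read-out for the CAR antagonist screen: double-stable HepG2-CYP2B6-hCAR cells co-treated with 50 nM CITCO (final) and compound over 15 concentrations, incubated 23 hr, then assessed by CellTiter-Fluor fluorescence.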

Assay [5] can be described thus: qHTS assay to identify small molecule antagonists of the estrogen related receptor signaling pathway with the pleiotropic PPARgamma coactivator (PGC) from Tox21 10K library - cell viability counter screen (AID 1224840; active = well fitted cell-killing curve with a large enough effect in the repeat runs, not every such curve was filed as active; note: nearly all actives have a fitted effect of over 40% in size). The method in brief: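 Step one, plate 2,000 PGC/ERR cells per well; step two, incubate 6 h at 37 C/5% CO2; step three, pin-transfer compounds; step four, incubate 17.5 h; step five, add CellTiter-Fluor and read fluorescence after 30 min.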

Assay [6] in a line: qHTS assay to identify small molecule antagonists of the estrogen related receptor signaling pathway with the pleiotropic PPARgamma coactivator (PGC) from Tox21 10K library (AID 1224841; call rule not given here; note: actives are mostly falling curves and most rising ones were filed inactive; nearly all actives have a fitted effect of over 50% in size). The method in brief:
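Antagonism in this quantitative HTS is taken from loss of luciferase signal in PGC/ERR cells. Cells (2,000/well) are treated with compounds in DMSO after a 6 h settling period and read by One-Glo luminescence after 18 h.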

Assay [7] can be described thus: qHTS assay to identify small molecule agonists of the estrogen related receptor signaling pathway with the pleiotropic PPARgamma coactivator (PGC) from Tox21 10K library (AID 1224842). Note: nearly all actives have a fitted effect of over 15% in size. The method in brief: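 PGC/ERR reporter cells (NTP line) were seeded 2,000 per well, rested 6 h at 37 C/5% CO2, then pin-dosed with compounds in DMSO for 18 h at 37 C; luciferase read by One-Glo luminescence after 30 min at room temperature.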

Assay [8] addresses Nuclear receptor subfamily 1 group I member 3 (Homo sapiens) (UniProt Q14994). As to the kind of experiment: qHTS assay to identify small molecule antagonists of the constitutive androstane receptor (CAR) signaling pathway (AID 1224838). Note: nearly all actives have a fitted effect of over 40% in size. The gist of the method: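 Compounds were titrated across 15 concentrations onto HepG2 cells double-stably expressing hCAR and a CYP2B6-2.2kb reporter, together with 50 nM CITCO (final). After 24 h at 37 C, luciferase activity was measured by luminescence.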

Assay [9] has the same target. As to the kind of experiment: qHTS assay to identify small molecule agonists of the constitutive androstane receptor (CAR) signaling pathway (AID 1224839). Note: nearly all actives have a fitted effect of over 15% in size. The gist of the method:
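Luminescence read-out (ONE-Glo, 30 min, room temperature) from double-stable HepG2-CYP2B6-hCAR cells exposed 24 h to 15-point compound series in presence of 0.75 uM PK11195 final.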
Potency is the fitted concentration of half-maximal effect.

Chain of Nuclear receptor subfamily 1 group I member 3 (Homo sapiens) (Q14994 whole entry, looked up): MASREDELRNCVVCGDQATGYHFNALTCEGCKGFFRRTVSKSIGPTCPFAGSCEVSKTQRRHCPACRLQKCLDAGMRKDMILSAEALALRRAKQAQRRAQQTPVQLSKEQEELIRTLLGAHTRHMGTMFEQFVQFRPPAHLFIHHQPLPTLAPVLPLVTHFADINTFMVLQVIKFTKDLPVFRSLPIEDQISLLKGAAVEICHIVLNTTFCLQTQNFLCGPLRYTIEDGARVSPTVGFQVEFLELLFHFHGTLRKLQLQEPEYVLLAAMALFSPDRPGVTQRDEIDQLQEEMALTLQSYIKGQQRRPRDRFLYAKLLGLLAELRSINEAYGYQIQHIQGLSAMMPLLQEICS
Chain of Luciferin 4-monooxygenase (Photinus pyralis) (P08659 whole entry, looked up): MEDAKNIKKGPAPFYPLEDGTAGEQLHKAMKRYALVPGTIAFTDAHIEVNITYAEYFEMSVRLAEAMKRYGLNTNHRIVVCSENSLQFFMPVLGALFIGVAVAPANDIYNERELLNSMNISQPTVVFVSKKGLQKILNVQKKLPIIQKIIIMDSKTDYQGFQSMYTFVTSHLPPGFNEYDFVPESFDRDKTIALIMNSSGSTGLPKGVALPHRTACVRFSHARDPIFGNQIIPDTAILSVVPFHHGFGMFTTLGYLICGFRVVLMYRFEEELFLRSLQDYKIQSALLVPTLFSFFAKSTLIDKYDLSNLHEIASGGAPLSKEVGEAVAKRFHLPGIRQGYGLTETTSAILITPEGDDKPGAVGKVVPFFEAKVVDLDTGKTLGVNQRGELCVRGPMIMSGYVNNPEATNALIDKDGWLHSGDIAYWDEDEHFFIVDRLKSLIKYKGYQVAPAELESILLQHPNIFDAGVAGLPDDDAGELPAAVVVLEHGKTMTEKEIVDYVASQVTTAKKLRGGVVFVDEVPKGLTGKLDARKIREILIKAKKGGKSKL

In the case of `O=C(/C=C/c1ccc([N+](=O)[O-])cc1)c1ccccc1`, the Potency in assay [1] was 54.6 µM (active); in assay [2], 1.13 µM (active); in [3], 61.3 µM (active); in assay [4], 68.7 µM (active); in [5], 54.6 µM (active).
Regarding `CC1CCC(C(C)CS)CC1S` (stereo not drawn), the Potency result in [1], in assay [2], in assay [3], in assay [4], in assay [5] and in [6] was “inactive” each time.
Turning to `COc1ccc(C)cc1`, the Potency entry in [1], in assay [2], in assay [3], in assay [4] and in assay [5] was “inactive” in each case.
For the molecule `O=C(O)CCCc1c[nH]c2ccccc12`, the Potency result in assay [1], in [2], in assay [3], in assay [4], in assay [5] and in [6] was “inactive” in each case. The Potency entry in assay [7] is “inactive”.
For the molecule `CC(=O)C(=O)CC(C)C`, the Potency entry in assay [1], in [2], in assay [3], in [4] and in [5] was “inactive” throughout.
As for `O=C1[C@@H]2[C@H]3CC[C@H](C3)[C@@H]2C(=O)N1CCCCN1CCN(c2ncccn2)CC1`, the Potency result in assay [1], in [3], in [4], in assay [8], in [9] and in [5] was “inactive” throughout.
For `CCCCCCCCCCCC(=O)OCC(O)CO` (stereo not drawn), the Potency result in assay [1], in assay [3], in assay [4], in [8], in [9] and in assay [5] was “inactive” each time. In addition, the Potency entry in assay [6] and in assay [7] was “inactive” throughout.
Take `CNS(=O)(=O)c1cc(C(=O)N2CCC(CCN3C4CCC3CC(n3c(C)nc5ccccc53)C4)(c3cccc(F)c3)CC2)c(Cl)cc1F` (stereo not drawn): the Potency in assay [1] is 13.7 µM (active). Besides, the Potency entry in assay [2] and in [4] was “inactive” throughout.
Turning to `O=c1[nH]c2cc(C(F)(F)F)c(N3CCOCC3)cc2n(CP(=O)(O)O)c1=O`, the Potency entry in assay [1], in [3], in assay [4], in assay [8], in [9] and in assay [5] was “inactive” in each case.
`CCOCCC(=O)OCC`: the Potency entry in assay [1], in assay [3], in assay [4], in assay [8], in [9] and in assay [5] was “inactive” throughout.
As for `CCNc1nc(N)nc(Cl)n1`, the Potency result in [1], in [3], in assay [4], in [9], in [5] and in assay [6] was “inactive” each time. Besides, the Potency result in [7] is “inactive”. In assay [8], the Potency was 24.3 µM (active).
Take `Cc1c(C2(c3cc(Br)c(O)c(Br)c3C)OS(=O)(=O)c3ccccc32)cc(Br)c(O)c1Br`: the Potency in assay [1] is 14.9 µM (active); in assay [3], 14.9 µM (active); in assay [4] it was 18.8 µM (active); in [8], 11.8 µM (active); in assay [5] it was 18.8 µM (active); in assay [6], 11.8 µM (active). Further, the Potency result in assay [9] and in [7] was “inactive” throughout.
Regarding `CCCCC[C@H](O)/C=C/[C@H]1[C@H](O)CC(=O)[C@@H]1C/C=C\CCCC(=O)O`, the Potency entry in [1], in [3], in assay [4], in assay [8], in assay [9] and in assay [5] was “inactive” throughout.
For `Nc1ccc(N=Nc2ccc(N)cc2)cc1`, the Potency is 27.3 µM (active) in [1] and 4.48 µM (active) in assay [2]. Moreover, the Potency entry in assay [8] and in assay [9] was “inactive” in each case.
With `CC1CCCO1` (stereo not drawn), the Potency result in [1], in assay [3], in assay [4], in assay [8], in assay [9] and in assay [5] was “inactive” throughout.
Turning to `CCN(CC)C(=O)/C(C#N)=C/c1cc(O)c(O)c([N+](=O)[O-])c1`, the Potency in assay [1] was 26.6 µM (active). Moreover, the Potency result in assay [2], in assay [8] and in assay [9] was “inactive” throughout.
On to `CC(C)C(=O)OCCOc1ccccc1`, for which the Potency result in [1], in assay [3], in [4], in assay [8], in assay [9] and in [5] was “inactive” each time.
For `CNCc1ccc(NC(=O)c2c[nH]c3c2C(=O)CCC3)cc1`, the Potency result in [1], in assay [2], in assay [3], in assay [8], in assay [5] and in assay [6] was “inactive” in each case. Also, the Potency result in assay [7] is “inactive”. The Potency in assay [9] was 1.72 µM (active).
Regarding `CC(C)C(O)C(C)(C)CO` (stereo not drawn), the figures for the Potency in assay [1], in assay [8] and in assay [6] were 0.631 µM (active), 8.91 µM (active) and 1.78 µM (active), respectively. Moreover, the Potency entry in assay [2], in [9] and in assay [7] was “inactive” throughout.
In the case of `CC(C)N=C=NC(C)C`, the Potency entry in assay [1], in assay [3], in assay [4], in [8], in [9] and in assay [5] was “inactive” in each case. Also, the Potency entry in assay [6] and in assay [7] was “inactive” throughout.
As for `CCN(CC)CCOC(=O)C(c1ccccc1)c1ccccc1`, the Potency entry in assay [1], in assay [3], in assay [4], in [8], in assay [9] and in assay [5] was “inactive” each time.
Consider `O=C(Oc1ccccc1)c1ccc2ccccc2c1O`, for which the Potency entry in [1], in [3], in [4], in assay [8], in assay [5] and in [6] was “inactive” in each case. For the same molecule, the results for the Potency in assay [9] and in [7] were 54.5 µM (active) and 9.69 µM (active), respectively.
For `CCCCCC`, the Potency result in assay [1], in [3], in [4], in [8], in assay [9] and in assay [5] was “inactive” in each case.
In the case of `COc1ccc(C(=O)NCc2ccc(OCCN(C)C)cc2)cc1OC`, the Potency result in assay [1], in assay [2], in assay [3], in assay [4], in assay [5] and in [7] was “inactive” throughout.
For `BrC(Br)C(Br)Br`, the Potency entry in [1], in assay [3], in assay [4], in assay [8], in [9] and in assay [5] was “inactive” throughout.
For `Cc1cc(CCCOc2c(C)cc(-c3noc(C(F)(F)F)n3)cc2C)on1`, the Potency entry in assay [1], in [3], in [4], in assay [8] and in [5] was “inactive” throughout. Moreover, in assay [9], the Potency was 23.7 µM (active).
With `O=C(Nc1ccc(C(=O)O)c(O)c1)c1ccccc1`, the Potency result in assay [1], in assay [4], in assay [8], in assay [9] and in [5] was “inactive” throughout. Further, the Potency in assay [2] is 27.5 µM (active).
As for `Oc1ccc2c(c1)Cc1ccccc1-2`, the Potency entry in [1], in [3], in assay [4], in [8], in [5] and in [6] was “inactive” in each case. Further, in assay [7], the Potency entry was “inactive”. The Potency in assay [9] was 61.1 µM (active).
As for `O[C@@H](CNC[C@H](O)[C@H]1CCc2cc(F)ccc2O1)[C@@H]1CCc2cc(F)ccc2O1`, the Potency was 29.8 µM (active) in assay [1] and 33.5 µM (active) in [6]. Moreover, the Potency entry in assay [2], in assay [9] and in assay [7] was “inactive” in each case.
